Some test systems named below: T-47D breast; BT-549 breast; MDA-MB-435 melanoma; SW-620 colon; MCF7 breast; HCT-116 colon; HCC-2998 colon; KM12 colon.
Assay in all cases: NCI-60 one-dose screen, 48 h (100 = growth as untreated, 0 = no growth, -100 = all killed)
Settings in all cases: 10 µM unless noted

About 83,000 compounds went through this panel and 20% of them were active in at least one assay; those are over-represented in the sample as a whole.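 48-hour exposure, single concentration, 96-well plates; percent growth endpoint where 0 means no net growth. Active: below 10.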 Unmarked numbers belong to inactive results. Activity calls are given as the source filed them.

Turning to `CN(C)C(=O)OCc1ccc2c(Cl)cc(Cl)c(O)c2n1`, the growth with T-47D breast is 37.8%; with BT-549 breast, 60.3%; with MDA-MB-435 melanoma it was 31.2%; with SW-620 colon it was 25.7%; in the assay with MCF7 breast, 32.4%; in the assay on HCT-116 colon, 31.6%. Moreover, the growth is 61.8% in the assay on HCC-2998 colon and 35.4% in the assay on KM12 colon.

With `O=c1oc2ccccc2cc1-c1nn(-c2ccccc2)cc1/C=N/Nc1nc(-c2ccccc2)c(N=Nc2ccccc2)s1`, the growth was 57.4% in the assay on T-47D breast; 61.8% in the assay with BT-549 breast; -27.8% (active) in the assay with MDA-MB-435 melanoma; 43.4% in the assay on SW-620 colon; 44.3% with MCF7 breast; 56.9% in the assay on HCT-116 colon. The growth is 85.6% in the assay with HCC-2998 colon and 44.7% in the assay with KM12 colon.

With `COc1ccc(/C=C/C(=O)c2ccc(-n3cc(CN4CCN(c5cc6c(cc5F)c(=O)c(C(=O)O)cn6C5CC5)CC4)nn3)cc2)cc1`, the growth in the assay with T-47D breast is 78.6%; in the assay on BT-549 breast, 65.8%; in the assay with MDA-MB-435 melanoma, 22.2%; in the assay on SW-620 colon, 32.8%; in the assay with MCF7 breast it was 13.2%; with HCT-116 colon it was -31.3% (active). For the same compound, the growth was 44% with HCC-2998 colon and 42.6% in the assay on KM12 colon.

Consider `CCN1C(=O)N(CC)C2C1NN=c1s/c(=C\c3ccc([N+](=O)[O-])cc3)c(=O)n12` (stereo not given), for which the growth is 23.9% in the assay with T-47D breast; 32.7% with BT-549 breast; -23.4% (active) in the assay with MDA-MB-435 melanoma; 19.8% with SW-620 colon; 7.6% (active) in the assay on MCF7 breast; 7.31% (active) in the assay with HCT-116 colon. Besides, the growth with HCC-2998 colon was 11.4%; in the assay on KM12 colon, 19.6%.

For the compound `Cc1ccc(C2=Nc3c(N)nc(N)nc3NC(c3cccc(Nc4ccnc5cc(C(F)(F)F)ccc45)c3)C2)cc1` (stereo not given), the growth in the assay with T-47D breast is 46.9%; in the assay on BT-549 breast, 94%; in the assay on MDA-MB-435 melanoma, -40.1% (active); with SW-620 colon, 19.1%; with MCF7 breast it was 6.88% (active); with HCT-116 colon, 1.85% (active). Besides, the growth in the assay on HCC-2998 colon is 35%; in the assay with KM12 colon it was 15%.

On to `O=c1[nH]c(CN2CCN(c3ccccc3)CC2)nc2c(Br)cc(Br)cc12`, for which the growth was 103% in the assay with T-47D breast; 123% in the assay with BT-549 breast; 108% in the assay on MDA-MB-435 melanoma; 102% in the assay with SW-620 colon; 110% with MCF7 breast; 107% with HCT-116 colon. In addition, the growth is 101% in the assay on HCC-2998 colon and 105% with KM12 colon.

As to `Nc1nc(N)c2c(n1)NC(c1ccc3c(c1)OCO3)CC(c1cccc(Nc3ccncc3)c1)=N2` (stereo not given), the growth is 88.5% in the assay on T-47D breast; 117% with BT-549 breast; 50.5% in the assay with MDA-MB-435 melanoma; 58% in the assay with SW-620 colon; 63% with MCF7 breast; 43.7% in the assay on HCT-116 colon. The growth in the assay with HCC-2998 colon was 88.1%; with KM12 colon it was 80%.

`CC(C)c1nc(N(C)S(C)(=O)=O)nc(-c2ccc(F)cc2)c1/C=C/C(=O)C[C@@H](O)CC(=O)O`: the growth was 101% in the assay on T-47D breast; 94.2% in the assay with BT-549 breast; 103% with MDA-MB-435 melanoma; 108% in the assay with SW-620 colon; 97.2% in the assay on MCF7 breast; 91.1% in the assay with HCT-116 colon. The growth in the assay on HCC-2998 colon is 98.2%; in the assay with KM12 colon, 97.1%.

With `COc1ccc(Nc2nccc(Nc3ccc4[nH]ncc4c3)n2)cc1`, the growth was -3.74% (active) in the assay on T-47D breast; 44.2% in the assay on BT-549 breast; 34.9% with MDA-MB-435 melanoma; 24.8% in the assay on SW-620 colon; 13.3% in the assay with MCF7 breast; 19.3% with HCT-116 colon. The results for the growth in the assay on HCC-2998 colon and in the assay with KM12 colon were 63.4% and 10%, respectively.

Take `C=CCn1c(SCC(=O)Nc2ccc(C(=O)/C=C/c3ccc(Cl)cc3)cc2)nnc1-c1ccc(Cl)c(Cl)c1`: the growth in the assay with T-47D breast is 76.6%; with BT-549 breast, 78%; in the assay on MDA-MB-435 melanoma it was 37.9%; in the assay with SW-620 colon it was 90.9%; in the assay with MCF7 breast it was 19.7%; in the assay on HCT-116 colon, -71.5% (active). In addition, the results for the growth with HCC-2998 colon and in the assay on KM12 colon were 95.9% and 85.2%, respectively.

Consider `C#CCOc1ccc(C2=NN(CCCC)C3N=C(Cl)c4ncn(CCCC)c4N23)cc1OCC#C` (stereo not given), for which the growth in the assay on T-47D breast was 69.6%; in the assay on BT-549 breast, 90.6%; in the assay on MDA-MB-435 melanoma it was 86.7%; with SW-620 colon, 88.7%; in the assay on MCF7 breast, 81.8%; in the assay on HCT-116 colon it was 83.1%. For the same compound, the growth is 107% with HCC-2998 colon and 88.3% with KM12 colon.

`O=S(=O)(c1ccc(NCSc2nc3ccccc3s2)cc1)c1ccc(NCSc2nc3ccccc3s2)cc1`: the growth was 63.9% in the assay on T-47D breast; 87.5% with BT-549 breast; 112% with MDA-MB-435 melanoma; 100% with SW-620 colon; 97.5% in the assay with MCF7 breast; 86.5% in the assay with HCT-116 colon. Further, the growth is 95.5% with HCC-2998 colon and 102% in the assay with KM12 colon.

For the compound `Cn1cc(-c2nc(-c3c[nH]c4c(Cl)nccc34)cs2)c2ccccc21`, the growth with T-47D breast is 87.1%; with BT-549 breast, 110%; in the assay with MDA-MB-435 melanoma, 96.4%; in the assay on SW-620 colon it was 99.4%; in the assay on MCF7 breast, 44.7%; in the assay with HCT-116 colon, 94.4%. Besides, the growth in the assay on HCC-2998 colon is 94.5%; with KM12 colon, 95.9%.

On to `COc1ccc(NC(=O)c2ccc(NC3=C(c4ccc(Cl)cc4)C(=O)NC3=O)cc2)cc1`, for which the growth is 62.3% with T-47D breast; 82.1% with BT-549 breast; 95.3% in the assay on MDA-MB-435 melanoma; 103% with SW-620 colon; 83.5% in the assay with MCF7 breast; 88.9% in the assay on HCT-116 colon. For the same compound, the growth was 97.6% with HCC-2998 colon and 80.9% in the assay with KM12 colon.

With `CCN=c1sc2c(n1NC(=O)c1cc3ccc1CCc1ccc(cc1)CC3)C(=O)c1ccccc1C2=O`, the growth with T-47D breast is -19.8% (active); in the assay with BT-549 breast, -97.4% (active); with MDA-MB-435 melanoma it was -97.1% (active); with SW-620 colon, -56.6% (active); with MCF7 breast, -63.1% (active); in the assay with HCT-116 colon, -50.9% (active). The growth was -37.9% (active) in the assay on HCC-2998 colon and -29.9% (active) in the assay with KM12 colon.

These data come from PubChem BioAssay (NCI).
